Laboratory results as given in PubChem BioAssay (NCI).
About 83,000 compounds went through this panel and 20% of them were active in at least one assay; those are over-represented in the sample as a whole.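 Values shown are percent growth following 48 h exposure of cells in 96-well plates to a single concentration of compound; below 10 was considered active.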 The source made the active and inactive calls.

Columns and labels:
Experiment in all cases: NCI-60 one-dose screen, 48 h (100 = growth as untreated, 0 = no growth, -100 = all killed)
Details in all cases: 10 µM unless noted
[1] = tested on: NCI-H23 lung
[2] = tested on: NCI-H226 lung
[3] = tested on: NCI-H322M lung
[4] = tested on: HOP-62 NSCLC
[5] = tested on: NCI-H460 lung
[6] = tested on: HOP-92 NSCLC
[7] = tested on: NCI-H522 lung
[8] = tested on: A549/ATCC NSCLC
[9] = tested on: 786-0 renal
[10] = tested on: COLO 205 colon
[11] = tested on: DU-145 prostate
[12] = tested on: K-562 leukemia
[13] = tested on: MALME-3M melanoma
[14] = tested on: MDA-MB-231 breast
[15] = tested on: RXF 393 renal
[16] = tested on: SF-268 CNS
[17] = tested on: SF-295 CNS
[18] = tested on: SF-539 CNS
[19] = tested on: UACC-257 melanoma
[20] = tested on: M14 melanoma

Measured: growth

C=C(C)[C@@H]1CC[C@]2(c3nnc(-c4ccncc4)o3)CC[C@]3(C)[C@H](CC[C@@H]4[C@@]5(C)CCC(=O)NC(C)(C)[C@@H]5CC[C@]43C)[C@@H]12
inactive: [1] 94.7% | [2] 87.8% | [3] 94.3% | [4] 97.9% | [5] 98.5% | [6] 71.9% | [7] 93.9% | [8] 92.8% | [9] 96.2% | [10] 109% | [11] 108% | [12] 80.5% | [13] 101% | [14] 89.8% | [15] 97.9% | [16] 89.5% | [17] 99.4% | [18] 96.9% | [19] 97.9% | [20] 99%

OCC(CO)(CCl)CCl
inactive: [1] 93.2% | [2] 101% | [3] 112% | [4] 99% | [5] 106% | [6] 86.4% | [7] 91.1% | [8] 76.7% | [9] 100% | [10] 105% | [11] 105% | [12] 106% | [13] 101% | [14] 94.8% | [15] 113% | [16] 98% | [17] 107% | [18] 102% | [19] 69.6% | [20] 89.4%

CC1(C)C=CC[C@]2(C)[C@H]3CC[C@@H]4[C@H]5[C@H](C(=O)/C=C/c6cccnc6)CC[C@]5(CO)CC[C@@]4(C)[C@]3(C)CC[C@@H]12
active: [1] -60% | [2] -54.1% | [3] 9.88% | [4] -81.3% | [5] -62.4% | [6] -92.7% | [7] -73.7% | [8] -41.5% | [9] -59.8% | [10] -71.9% | [11] -94.2% | [12] -29.3% | [13] -85% | [14] -77.6% | [15] -86.7% | [16] -57.6% | [17] -91.4% | [18] -96.2% | [19] -49.7% | [20] -74.4%

c1csc(-c2nc(-c3cc4ccccc4c(N4CCOCC4)n3)cs2)c1
inactive: [1] 87.8% | [2] 107% | [3] 94.1% | [4] 97.6% | [5] 100% | [6] 116% | [7] 93.8% | [8] 95.6% | [9] 96.9% | [10] 20.5% | [11] 113% | [12] 102% | [14] 88.7% | [15] 111% | [16] 91.6% | [17] 101% | [18] 103% | [19] 17.3% | [20] 49.1%
active: [13] 0.576%

COc1ccc(C2C(C#N)=C(N)Oc3c2sc2c(F)cccc32)cc1 (stereo not given)
active: [7] 6.47% | [10] 5.98% | [12] 9.11% | [15] -8.26% | [18] 1.03% | [20] -15.6%
inactive: [1] 34.6% | [2] 76% | [3] 50% | [4] 22.9% | [5] 11.6% | [6] 41.7% | [8] 36.7% | [9] 29.4% | [11] 17.3% | [13] 65.4% | [14] 41% | [16] 42.6% | [17] 20.2% | [19] 64.9%

Cn1cc(-c2csc(-c3cn(CCNC(=O)OC(C)(C)C)c4ccc(F)cc34)n2)c2cccnc21
inactive: [1] 57% | [2] 50.8% | [3] 83.9% | [4] 65.7% | [5] 85.9% | [6] 49.2% | [7] 44.3% | [8] 63.1% | [9] 88.1% | [10] 67.5% | [11] 94.2% | [12] 56.4% | [13] 83.2% | [14] 78.4% | [15] 105% | [16] 81.4% | [17] 86.2% | [18] 81.7% | [19] 94.2% | [20] 52.3%

CC(=O)Cc1nsc(NC(=O)c2ccoc2COc2ccccc2)n1
inactive: [1] 95.2% | [2] 105% | [3] 94.3% | [4] 107% | [5] 107% | [6] 90.1% | [7] 94.1% | [8] 99.3% | [9] 98.7% | [10] 121% | [11] 106% | [12] 90.6% | [13] 96.8% | [14] 95% | [15] 113% | [16] 96.3% | [17] 98.6% | [18] 91.6% | [19] 93.2% | [20] 95.4%

Clc1ccccc1-c1nc(Nc2nc3ccccc3s2)nc(C(Cl)(Cl)Cl)n1
inactive: [1] 76.4% | [2] 95% | [3] 24.6% | [4] 40.5% | [6] 55.6% | [7] 88.4% | [8] 18% | [9] 75.8% | [10] 10.9% | [11] 15.9% | [12] 50.8% | [13] 79.6% | [14] 14.5% | [15] 16.7% | [16] 81.7% | [17] 37.8% | [18] 32.8% | [19] 83.9% | [20] 80.1%
active: [5] 1.36%

Cc1cc(N2CCCCC2)nc(N(CCCNc2ccnc3cc(Cl)ccc23)Cc2ccco2)n1
active: [4] 8.53% | [6] -6.02% | [10] -35.3% | [12] 3.78% | [13] -5.59% | [18] -36.5% | [20] -74.4%
inactive: [1] 21.4% | [2] 57.1% | [3] 19.6% | [5] 10.7% | [7] 49.9% | [8] 18.4% | [9] 24.2% | [11] 39% | [14] 21.8% | [15] 19.6% | [16] 44% | [17] 20.3% | [19] 49.4%

C[C@@H](Oc1ccc(C(=O)NS(=O)(=O)C(C)(C)C)cc1C(F)(F)F)c1ccc(Oc2ccccc2)cn1
active: [15] -12.5%
inactive: [1] 61.2% | [2] 72.7% | [3] 54.3% | [4] 52.2% | [5] 45.7% | [6] 63.7% | [7] 24.5% | [8] 74.8% | [9] 37.5% | [10] 48.7% | [11] 79.6% | [12] 19.9% | [13] 44.4% | [14] 68.9% | [16] 54.3% | [17] 22.2% | [18] 29.8% | [19] 51.5% | [20] 22.8%

CC1(C)NC2=C(C(Nc3cccnc3)N1)C(c1ccc([N+](=O)[O-])cc1)C(C(=O)c1ccc(N=[N+]=[N-])cc1)O2 (stereo not given)
inactive: [1] 103% | [2] 105% | [3] 100% | [4] 103% | [5] 95.4% | [6] 94% | [7] 96.7% | [8] 104% | [9] 100% | [10] 109% | [11] 106% | [12] 101% | [13] 99.2% | [14] 102% | [15] 112% | [16] 101% | [17] 104% | [18] 102% | [19] 104% | [20] 104%

C=C(C)[C@@H]1CC[C@]2(C=NCCCNCCCCNCCCN)CC[C@]3(C)[C@H](CC[C@@H]4[C@@]5(C)CCCNC(C)(C)[C@@H]5CC[C@]43C)[C@@H]12
inactive: [1] 82.5% | [2] 80.1% | [3] 100% | [4] 92.9% | [5] 91.7% | [6] 92.4% | [7] 99.6% | [8] 88.8% | [9] 107% | [10] 79.1% | [11] 101% | [12] 20.1% | [13] 103% | [14] 104% | [15] 110% | [16] 102% | [17] 91.2% | [18] 95.3% | [19] 107% | [20] 98.5%

N=c1c(S(=O)(=O)c2ccccc2)cc2c(=O)n3ccccc3nc2n1C1CCCC1
inactive: [1] 95.8% | [2] 91.9% | [3] 74.9% | [4] 79% | [5] 105% | [6] 39.4% | [7] 92% | [8] 80.2% | [9] 80.8% | [10] 113% | [11] 93.2% | [12] 76.6% | [13] 108% | [14] 64% | [15] 86% | [16] 83.5% | [17] 91.2% | [18] 83.7% | [19] 111% | [20] 110%

N=C(N)c1ccc(S(N)(=O)=O)cc1
inactive: [1] 93.6% | [2] 101% | [3] 96.2% | [4] 87.1% | [5] 113% | [6] 93.6% | [7] 91.8% | [8] 91.9% | [9] 90.8% | [10] 122% | [11] 104% | [12] 106% | [13] 87.6% | [14] 110% | [15] 66.7% | [16] 96.1% | [17] 98.8% | [18] 129% | [19] 93% | [20] 94.7%

Brc1ccc(Cn2nnnc2-c2ccn(-c3ccccc3)n2)cc1
inactive: [1] 62.3% | [2] 62.8% | [3] 76.8% | [4] 74.3% | [5] 73.8% | [6] 63.8% | [8] 67.8% | [9] 82.8% | [10] 96.6% | [11] 85.8% | [12] 46.2% | [13] 103% | [14] 73.5% | [15] 87.1% | [16] 73.2% | [17] 50.5% | [18] 80.8% | [19] 28.8% | [20] 83.4%
active: [7] -1.66%
